Sampled rows, rich in hits. Any-hit rate of the full collection: about 14%.
FBPA Giardia inh: qHTS Assay for Inhibitors of Fructose-1,6-bisphosphate Aldolase from Giardia Lamblia; A8B2U2; purified Giardia FBPA; Potency, µM (top dose mostly 59.6 µM), inactives show at the highest dose activity, negative = inhibition, actives largely listed as inhibitors; 290,000 compounds, 0.71% hits; AID 2451, 2010; further: potency means the concentration at half of the fitted maximal effect; nearly all actives have a fitted effect of over 55% in size
Target sequence (A8B2U2 whole entry, looked up): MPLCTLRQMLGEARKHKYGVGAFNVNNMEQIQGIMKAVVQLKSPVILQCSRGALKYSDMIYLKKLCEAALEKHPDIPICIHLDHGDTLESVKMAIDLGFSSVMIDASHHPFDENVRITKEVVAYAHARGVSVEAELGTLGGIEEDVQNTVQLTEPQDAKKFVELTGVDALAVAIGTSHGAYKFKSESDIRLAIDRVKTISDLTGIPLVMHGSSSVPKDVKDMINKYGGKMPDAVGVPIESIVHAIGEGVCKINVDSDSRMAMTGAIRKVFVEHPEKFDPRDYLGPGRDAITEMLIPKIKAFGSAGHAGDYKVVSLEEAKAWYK
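Giardia FBPA (40 nM reagent) was preincubated 10 min at RT with compound (up to 57.5 uM final), then substrate plus GAPDH/TPI/NAD/arsenate coupling system with diaphorase/resazurin was added; resorufin fluorescence (525/598 nm) was read after 20 min.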
Pf growth 48h: Primary qHTS for delayed death inhibitors of the malarial parasite plastid, 48 hour incubation | Potency, µM (top dose mostly 28.7 µM), for the others: at the highest dose activity change, negative = inhibition, usual class: inhibitors | AID 504832, 2011 | 310,000 compounds, 5.9% hits | P. falciparum luciferase growth in erythrocytes, 48 h; further: potency means the concentration at half of the fitted maximal effect
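A one-generation exposure of luciferase-tagged malaria parasites in RPMI 1640/Albumax erythrocyte culture, 37 C and 5% CO2. Inhibition is inferred from decreased luminescence after adding detection reagent.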
Sm TGR block: qHTS Assay for the Inhibitors of Schistosoma Mansoni Peroxiredoxins. Schistosoma mansoni thioredoxin glutathione reductase (TGR), Q962Y6. purified TGR, DTNB reduction, TNB absorbance 405 nm. Potency, µM (top dose mostly 114 µM), for the others: at the highest dose activity change, negative = inhibition, hits mostly inhibitors. 360,000 compounds, 3% hits. AID 485364, 2010; further: potency means the concentration at half of the fitted maximal effect; nearly all actives have a fitted effect of over 60% in size
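TGR 20 nM + NADPH 100 uM (dispensed conc.), cpd preinc 15 min RT; start with NADPH (500 uM addition) then DTNB (15 mM addition). Kinetic TNB absorbance, 405 nm filter. Four-parameter Hill fit across titration.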
Pf growth 96h: Primary qHTS for delayed death inhibitors of the malarial parasite plastid, 96 hour incubation | AID 504834, 2011 | Potency, µM (highest dose often 28.7 µM), for inactives: top-dose activity change, negative = inhibition, actives largely listed as inhibitors | P. falciparum luciferase reporter growth, 96 h | 320,000 compounds, 6.9% hits; further: potency means the concentration at half of the fitted maximal effect
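Infected RBCs, 2% Hct / 0.05% parasitemia final; luciferase-reporter P. falciparum; cpd 96 h, 37 C, 5% CO2; luciferase detection reagent; luminescence.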
HCMV inh: qHTS Assay for inhibitors of the human cytomegalovirus (HCMV); HFF cells, HCMV-luciferase reporter, 72 h; hits give low values; activity change, negative = inhibition, % at 57.5 µM; 410,000 compounds, 4.5% hits; AID 1259415, 2018; in the data active means activity change below about -60%; inconclusive means no clear call, values can overlap the other calls; inactive means above about -39%
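After 16 h attachment at 37C, HFF cells received test compound and HCMV-luciferase (1 PFU/cell); reporter luminescence read 72 h later, data normalized against buffer-only and known inhibitor Salinomycin.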
Numbers without * were called inactive; [ ] = another dose, or the depositor's remark. Unless noted, the call rests on the fitted dose curve; in most records, active means well fitted curve in the direction sought with a large enough effect; inconclusive means small, poorly fitted or top-dose-only effect, or another doubt; inactive means no such curve, though single readings can be large; an effect the other way counts as inactive or inconclusive. On the % scale 0 is the no-effect control and ±100 the full control effect.

Results for Cc1cc(C)c(S(=O)(=O)N2CCOC2CNC(=O)C(=O)NCc2cccnc2)c(C)c1 (stereo not drawn) ?
FBPA Giardia inh: 4.1%; Pf growth 48h: -2.7%; Sm TGR block: -10.6%; Pf growth 96h: inconclusive; HCMV inh: 1.6

How did CCn1c(SCC(=O)Nc2ccccc2)nc2nc3c(cc2c1=O)COC(C)(C)C3 do in these assays?
FBPA Giardia inh: 5.0%; Pf growth 48h: inconclusive; Sm TGR block: 0.7%; Pf growth 96h: inconclusive; HCMV inh: -15.2

What do the screens show for `CN(C)C1C(=O)C(C(N)=O)=C(O)C2(O)C(=O)C3=C(O)c4c(O)cccc4C(C)(O)C3C(O)C12` (stereo not drawn)?
FBPA Giardia inh: inconclusive; Pf growth 48h: inconclusive; Sm TGR block: 31.6µM*; Pf growth 96h: 2.62µM*; HCMV inh: 53.2

What do the screens show for `O=c1c2c(c(-c3ccccc3)nn1Cc1ccccc1)CCCC2`?
FBPA Giardia inh: 5.8%; Pf growth 48h: inconclusive; Sm TGR block: 0.0%; Pf growth 96h: -7.4%; HCMV inh: -30.6

What do the screens show for `COc1cc2c(c(OC)c1OC)-c1ccc(OC)c(=O)cc1[C@@H](NC=O)CC2`?
FBPA Giardia inh: -15.3%

Results for COc1ccc(-c2nnc(N3CCC(C)CC3)c3ccccc23)cc1 ?
FBPA Giardia inh: -0.5%; Pf growth 48h: -6.3%; Sm TGR block: -7.4%; Pf growth 96h: -23.2%; HCMV inh: -63.4*

What do the screens show for `Cc1nnnn1/C(=C\c1ccccc1)C(=O)OCC(=O)Nc1ccc(Cl)cc1F`?
Pf growth 48h: inconclusive; Sm TGR block: -8.8%; Pf growth 96h: 17.8%; HCMV inh: -95.3*

How did NC(=S)NN=C1CCCCCCCCCC1 do in these assays?
HCMV inh: -39.3

What do the screens show for `CC[C@]1(O)C[C@@H]2CN(CCc3c([nH]c4ccccc34)[C@](C(=O)OC)(c3cc4c(cc3OC)N(C=O)[C@H]3[C@@](O)(C(=O)OC)[C@H](C(=O)OC)[C@@]5(CC)C=CCN6CC[C@]43[C@H]65)C2)C1`?
FBPA Giardia inh: 4.0%

How did COC(=O)C1=C(C)NC2=C(C(=O)CC(C)(C)C2)C1c1cccc(C)n1 (stereo not drawn) do in these assays?
FBPA Giardia inh: 0.2%; Pf growth 48h: -17.0%; Sm TGR block: -5.2%; Pf growth 96h: inconclusive; HCMV inh: -27.6

Results for Cc1ccc(C)c(Nc2nc(-c3ccncc3)nc3ccccc23)c1 ?
FBPA Giardia inh: 4.6%; Pf growth 48h: 10.4µM*; Sm TGR block: -9.5%; Pf growth 96h: -16.1%; HCMV inh: -1.8

Results for O=C1S/C(=C/c2ccc(N3CCOCC3)o2)C(=O)N1Cc1ccc(F)cc1 ?
Pf growth 48h: inconclusive; Sm TGR block: 1µM*; Pf growth 96h: inconclusive; HCMV inh: -35.8

What do the screens show for `CC(C)(C)CC(=O)NC(=S)Nc1ccccc1[N+](=O)[O-]`?
FBPA Giardia inh: -12.6%; Pf growth 48h: 1.3%; Sm TGR block: -15.1%; Pf growth 96h: 31.1%; HCMV inh: -19.0

What do the screens show for `CNC(=O)NC(=O)COC(=O)c1cccc(S(=O)(=O)N2CC3(C)CC2CC(C)(C)C3)c1` (stereo not drawn)?
Pf growth 48h: inconclusive; Sm TGR block: -2.9%; Pf growth 96h: -0.1%; HCMV inh: -13.2

What do the screens show for `COc1ccc(-n2nc(C(=O)NCC(=O)N3CCN(c4ccccc4OC)CC3)c3ccccc3c2=O)cc1OC`?
Pf growth 48h: 1.65µM*; Sm TGR block: -16.7%; Pf growth 96h: inconclusive; HCMV inh: 24.8

How did C[N+]12CCC(CC1)C(C(O)(c1ccccc1)c1cccs1)C2 (stereo not drawn) do in these assays?
FBPA Giardia inh: -0.8%; Pf growth 48h: 11.7µM*; Sm TGR block: 0.0%; Pf growth 96h: 2.62µM*; HCMV inh: -8.4

What do the screens show for `COC(=O)C1=C(C(=O)OC)[C@@H]2Nc3ccccc3[C@@]23C[C@@H](C(=O)OC)N(S(=O)(=O)c2ccc(Br)cc2)C3=N1`?
FBPA Giardia inh: -0.2%[12.9 µM]

How did Cc1cccc(Nc2nnc(SCC(=O)NC(=O)Nc3ccc4c(c3)OCCO4)s2)c1 do in these assays?
FBPA Giardia inh: 5.9%; Pf growth 48h: 26.3%; Sm TGR block: -12.5%; Pf growth 96h: 2.9%; HCMV inh: -96.0*

What do the screens show for `COc1ccc(NC(=O)Nc2cccc3c2O[C@H](CN(C)S(C)(=O)=O)[C@@H](C)CN([C@H](C)CO)C3=O)cc1`?
HCMV inh: -0.4

How did CCCOc1ccc(N2C(=O)CC(N(O)c3ccccc3)C2=O)cc1 (stereo not drawn) do in these assays?
FBPA Giardia inh: 1.6%; Pf growth 48h: 51.3%; Sm TGR block: inconclusive; Pf growth 96h: 46.9%; HCMV inh: 42.4

Results for Cc1ccccc1N1C(=O)CC(N(O)c2ccccc2)C1=O (stereo not drawn) ?
FBPA Giardia inh: inconclusive; Pf growth 48h: 64.5%; Sm TGR block: 39.8µM*; Pf growth 96h: 5.7%; HCMV inh: 50.8

Results for OC(c1cccc(Cl)c1)c1ncc(-c2cccc(C(F)(F)F)c2)[nH]1 (stereo not drawn) ?
HCMV inh: -0.8

What do the screens show for `C=CCc1ccc(OCCOCCOc2ccccc2[N+](=O)[O-])c(OC)c1`?
FBPA Giardia inh: -2.6%; Pf growth 48h: inconclusive; Sm TGR block: -7.0%; Pf growth 96h: 6.3%; HCMV inh: 42.9

What do the screens show for `CCOC(=O)C1(C)CCN1C(=O)c1cc(F)ccc1C` (stereo not drawn)?
HCMV inh: -5.8

How did CCOC(=O)CCCCCN1C(=O)c2cccc3cccc(c23)C1=O do in these assays?
FBPA Giardia inh: -3.0%; Pf growth 48h: 33.7%; Sm TGR block: -1.2%; Pf growth 96h: 6.57µM*; HCMV inh: -100.2*

Results for CC(=O)Nc1ccc(-c2ccnc3c2CC(C(=O)NCc2ccco2)O3)cc1 (stereo not drawn) ?
HCMV inh: -70.3*

Results for COc1ccc(NC(=O)CN(C)C(=O)c2cn(-c3ccccc3)nc2-c2cccnc2)cc1 ?
Pf growth 48h: 8.28µM*; Sm TGR block: 2.4%; Pf growth 96h: inconclusive; HCMV inh: -39.3

Results for CCOC(=O)c1cc(C)n(Cc2ccc(OCC)c(OC)c2)c1C ?
FBPA Giardia inh: 0.6%; Pf growth 48h: 1.65µM*; Sm TGR block: -12.1%; HCMV inh: -8.4

What do the screens show for `CC(C)Nc1cc(C(C)(C)C)nc2c(-c3ccccc3)cnn12`?
FBPA Giardia inh: 0.6%; Pf growth 48h: inconclusive; Sm TGR block: 22.6%; Pf growth 96h: 13.1µM*; HCMV inh: 95.5

How did O=C1CCC[C@@H]2CC(NCc3ccc(Cl)c(Cl)c3)C[C@@H]3CCN1[C@H]23 (stereo partly drawn) do in these assays?
FBPA Giardia inh: 4.4%[89.2 µM]

Results for O=C(CC(=O)Nc1ccccc1[N+](=O)[O-])Nc1ccccc1[N+](=O)[O-] ?
FBPA Giardia inh: 5.6%; Pf growth 48h: 8.7%; Sm TGR block: 89.1µM*; Pf growth 96h: 8.0%; HCMV inh: -65.1*

How did CCc1nn2c(=O)cc(COC(=O)c3cc(Cl)c(OC)c(OC)c3)nc2s1 do in these assays?
Pf growth 48h: 11.7µM*; Sm TGR block: -9.9%; Pf growth 96h: inconclusive; HCMV inh: 65.8

Compound activity (PubChem BioAssay)
